We go through 1 compound from ChEMBL document CHEMBL2218924, “A broad activity screen in support of a chemogenomic map for kinase signalling research and drug discovery” (Biochem J, 2013).

Assay [1] deals with Tyrosine-protein kinase SYK (Homo sapiens) (UniProt P43405). Particulars: at 10 µM.
Assay [2] has as its target T1, Mitogen-activated protein kinase kinase kinase 7 (Homo sapiens) (UniProt O43318).
T1 sequence (whole entry): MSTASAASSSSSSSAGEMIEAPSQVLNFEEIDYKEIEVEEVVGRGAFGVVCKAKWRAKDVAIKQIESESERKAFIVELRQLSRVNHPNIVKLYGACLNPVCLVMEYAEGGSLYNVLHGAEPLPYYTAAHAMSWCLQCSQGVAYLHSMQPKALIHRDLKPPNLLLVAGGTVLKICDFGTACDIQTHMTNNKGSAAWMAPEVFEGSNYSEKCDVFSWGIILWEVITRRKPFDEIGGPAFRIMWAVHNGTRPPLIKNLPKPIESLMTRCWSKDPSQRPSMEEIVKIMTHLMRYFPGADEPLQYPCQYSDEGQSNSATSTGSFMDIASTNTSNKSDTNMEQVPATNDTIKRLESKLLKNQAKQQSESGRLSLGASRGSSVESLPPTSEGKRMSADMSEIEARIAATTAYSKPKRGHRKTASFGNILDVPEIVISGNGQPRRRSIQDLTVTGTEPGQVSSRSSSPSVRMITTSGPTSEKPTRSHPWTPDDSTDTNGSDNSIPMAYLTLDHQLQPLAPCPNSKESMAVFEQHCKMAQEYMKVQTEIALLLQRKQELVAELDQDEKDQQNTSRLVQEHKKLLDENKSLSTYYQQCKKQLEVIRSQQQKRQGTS
Conditions: at 1 µM.

Assay [3] deals with T1, Mitogen-activated protein kinase kinase kinase 7 (Homo sapiens). Conditions: at 10 µM.
Assay [4] addresses T2, Serine/threonine-protein kinase TAO1 (Homo sapiens) (UniProt Q7L7X3).
T2 sequence (whole entry): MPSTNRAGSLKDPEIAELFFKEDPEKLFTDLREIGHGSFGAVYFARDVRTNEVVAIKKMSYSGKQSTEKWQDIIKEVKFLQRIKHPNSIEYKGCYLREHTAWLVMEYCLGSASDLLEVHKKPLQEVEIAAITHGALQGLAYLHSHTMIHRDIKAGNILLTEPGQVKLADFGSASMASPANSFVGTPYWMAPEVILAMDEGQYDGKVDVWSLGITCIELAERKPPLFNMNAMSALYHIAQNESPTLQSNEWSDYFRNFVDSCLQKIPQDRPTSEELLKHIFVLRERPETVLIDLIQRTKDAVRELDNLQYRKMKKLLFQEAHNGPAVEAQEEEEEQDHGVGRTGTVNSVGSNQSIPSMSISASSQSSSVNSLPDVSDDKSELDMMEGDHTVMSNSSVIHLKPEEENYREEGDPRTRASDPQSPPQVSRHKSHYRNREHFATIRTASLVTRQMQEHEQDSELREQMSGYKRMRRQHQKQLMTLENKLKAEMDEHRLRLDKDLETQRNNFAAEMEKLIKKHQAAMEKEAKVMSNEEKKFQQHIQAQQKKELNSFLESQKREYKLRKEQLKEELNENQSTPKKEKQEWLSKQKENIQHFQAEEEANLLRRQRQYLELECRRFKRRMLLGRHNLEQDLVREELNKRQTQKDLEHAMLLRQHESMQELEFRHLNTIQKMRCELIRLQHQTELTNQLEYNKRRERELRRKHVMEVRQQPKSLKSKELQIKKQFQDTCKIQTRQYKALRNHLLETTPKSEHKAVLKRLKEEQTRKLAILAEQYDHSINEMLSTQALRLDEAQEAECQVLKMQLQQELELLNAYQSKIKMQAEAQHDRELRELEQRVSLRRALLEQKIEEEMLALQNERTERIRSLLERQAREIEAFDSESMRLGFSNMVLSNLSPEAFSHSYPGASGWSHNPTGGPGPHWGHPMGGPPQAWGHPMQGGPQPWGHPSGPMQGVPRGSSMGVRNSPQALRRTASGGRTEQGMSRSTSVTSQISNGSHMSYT
Particulars: at 1 µM.

Assay [5] addresses T2, Serine/threonine-protein kinase TAO1 (Homo sapiens). Conditions: at 10 µM.
Assay [6] deals with T3, Serine/threonine-protein kinase TAO2 (Homo sapiens) (UniProt Q9UL54).
T3 sequence (whole entry): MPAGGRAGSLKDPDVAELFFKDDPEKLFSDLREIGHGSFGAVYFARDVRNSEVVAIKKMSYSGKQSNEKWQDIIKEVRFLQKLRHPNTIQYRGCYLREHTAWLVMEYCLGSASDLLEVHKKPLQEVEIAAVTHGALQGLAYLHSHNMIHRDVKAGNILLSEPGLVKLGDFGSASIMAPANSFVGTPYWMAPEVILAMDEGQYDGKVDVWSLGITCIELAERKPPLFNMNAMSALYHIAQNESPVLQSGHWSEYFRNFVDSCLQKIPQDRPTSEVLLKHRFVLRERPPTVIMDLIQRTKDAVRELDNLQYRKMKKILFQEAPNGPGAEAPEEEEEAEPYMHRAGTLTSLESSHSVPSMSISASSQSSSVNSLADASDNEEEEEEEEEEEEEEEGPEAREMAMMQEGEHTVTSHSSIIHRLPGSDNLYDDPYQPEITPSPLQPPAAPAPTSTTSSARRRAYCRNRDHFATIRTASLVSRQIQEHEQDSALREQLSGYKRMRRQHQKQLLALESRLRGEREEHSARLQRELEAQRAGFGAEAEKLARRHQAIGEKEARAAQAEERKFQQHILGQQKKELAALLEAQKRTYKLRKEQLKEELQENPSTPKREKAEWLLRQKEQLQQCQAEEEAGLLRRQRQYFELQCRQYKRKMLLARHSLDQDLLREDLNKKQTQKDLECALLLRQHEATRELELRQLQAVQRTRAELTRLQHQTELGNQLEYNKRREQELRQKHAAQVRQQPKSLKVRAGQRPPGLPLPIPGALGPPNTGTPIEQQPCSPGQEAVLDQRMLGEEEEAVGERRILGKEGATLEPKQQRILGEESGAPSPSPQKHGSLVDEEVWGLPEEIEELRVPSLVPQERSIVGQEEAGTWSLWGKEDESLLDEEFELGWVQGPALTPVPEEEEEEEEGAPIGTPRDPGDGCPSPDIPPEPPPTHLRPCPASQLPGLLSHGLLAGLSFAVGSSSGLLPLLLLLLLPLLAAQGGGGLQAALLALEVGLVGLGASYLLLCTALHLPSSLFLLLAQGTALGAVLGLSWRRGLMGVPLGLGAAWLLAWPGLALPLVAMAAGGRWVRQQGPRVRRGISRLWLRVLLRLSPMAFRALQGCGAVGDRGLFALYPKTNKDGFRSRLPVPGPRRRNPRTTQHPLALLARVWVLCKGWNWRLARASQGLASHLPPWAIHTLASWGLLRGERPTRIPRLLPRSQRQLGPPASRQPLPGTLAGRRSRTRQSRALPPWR
Particulars: at 1 µM.

Assay [7] addresses T3, Serine/threonine-protein kinase TAO2 (Homo sapiens). Conditions: at 10 µM.
The target of assay [8] is T4, Serine/threonine-protein kinase TAO3 (Homo sapiens) (UniProt Q9H2K8).
T4 sequence (whole entry): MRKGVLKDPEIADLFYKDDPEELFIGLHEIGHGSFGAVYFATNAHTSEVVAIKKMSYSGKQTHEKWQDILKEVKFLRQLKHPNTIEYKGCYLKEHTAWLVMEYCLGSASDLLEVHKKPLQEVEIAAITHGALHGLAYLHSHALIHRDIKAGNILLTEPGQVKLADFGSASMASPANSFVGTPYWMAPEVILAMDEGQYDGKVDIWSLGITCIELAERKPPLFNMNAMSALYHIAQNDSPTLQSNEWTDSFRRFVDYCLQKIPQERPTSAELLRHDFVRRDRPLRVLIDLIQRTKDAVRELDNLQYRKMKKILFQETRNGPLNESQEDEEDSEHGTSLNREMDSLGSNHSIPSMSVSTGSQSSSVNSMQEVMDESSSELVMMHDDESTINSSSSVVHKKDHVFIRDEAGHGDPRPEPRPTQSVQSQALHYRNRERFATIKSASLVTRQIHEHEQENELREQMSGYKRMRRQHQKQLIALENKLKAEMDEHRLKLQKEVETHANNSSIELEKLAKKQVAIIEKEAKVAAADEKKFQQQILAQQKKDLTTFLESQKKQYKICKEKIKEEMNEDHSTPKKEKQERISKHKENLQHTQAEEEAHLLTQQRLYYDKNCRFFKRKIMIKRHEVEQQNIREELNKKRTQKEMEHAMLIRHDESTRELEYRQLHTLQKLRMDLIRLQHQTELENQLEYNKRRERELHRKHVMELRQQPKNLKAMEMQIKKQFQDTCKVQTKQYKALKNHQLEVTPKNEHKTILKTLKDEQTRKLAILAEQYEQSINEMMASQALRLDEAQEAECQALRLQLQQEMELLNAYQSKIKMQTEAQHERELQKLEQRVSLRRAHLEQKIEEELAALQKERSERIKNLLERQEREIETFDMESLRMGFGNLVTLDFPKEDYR
Conditions: at 1 µM.

Assay [9] has as its target T4, Serine/threonine-protein kinase TAO3 (Homo sapiens). Conditions: at 10 µM.

Consider `O=C(O)/C=C/c1cc(Br)c(Br)c(Br)c1Br`, for which the residual activity came to 84% in [1]; 107% in assay [2]; 95% in assay [3]; 77% in assay [4]; 29% in assay [5]; 84% in [6]. For the same compound, the residual activity is 68% in assay [7], 81% in assay [8] and 26% in [9].
